Data on seven compounds can be found in PubChem BioAssay (EPA / NIEHS).

Read-out in assay [1]: Collagen I, COL1A1 (gene 1277)
The assay is described as follows: BSK_hDFCGF_CollagenI: BioMAP Diversity Plus: hDFCGF Assay for Collagen I Biomarker Activity (AID 2284250). The conditions noted are these: primary human foreskin fibroblasts. The method, boiled down: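 ELISA read-out of Collagen I in human dermal foreskin fibroblast cultures, 24 h after dosing. Gain of signal versus DMSO vehicle defines activity.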

Read-out in assay [2]: Plasminogen activator inhibitor-1 (PAI1), SERPINE1 (gene 5054)
The assay is described as follows: BSK_KF3CT_PAI1: BioMAP Diversity Plus: KF3CT Assay for Plasminogen activator inhibitor-1 (PAI1) Biomarker Activity (AID 2284252). The conditions noted are these: primary human keratinocytes with fibroblasts. A digest of the protocol: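 Keratinocyte + dermal fibroblast co-culture (human primary); 24 h post-dose; PAI-1 by ELISA; gain-of-signal fit vs DMSO control.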

Read-out in assay [3]: Monocyte Chemoattractant Protein-1 (MCP1), CCL2 (gene 6347)
As to the kind of experiment: BSK_IMphg_MCP1: BioMAP Diversity Plus: IMphg Assay for Monocyte Chemoattractant Protein-1 (MCP1) Biomarker Activity (AID 2284253). The conditions noted are these: primary human endothelial cells with macrophages. A digest of the protocol:
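ELISA readout of MCP-1 at 24 hours in IMphg co-cultures of venular endothelial cells and macrophages, normalised to DMSO; parallel cultures stained with sulforhodamine B for overt cytotoxicity.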

Read-out in assay [4]: Interleukin-8 (IL8), CXCL8 (gene 3576)
As to the kind of experiment: BSK_KF3CT_IL8: BioMAP Diversity Plus: KF3CT Assay for Interleukin-8 (IL8) Biomarker Activity (AID 2284254). The conditions noted are these: primary human keratinocytes with fibroblasts. A digest of the protocol:
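IL-8 read-out: ELISA, 24 h post-dose, human skin primary co-culture (keratinocytes + foreskin fibroblasts). DMSO = baseline; positive-direction fit.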

Read-out in assay [5]: Macrophage Inflammatory Protein-1 Alpha (MIP1a), CCL3 (gene 6348)
The assay is described as follows: BSK_IMphg_MIP1a: BioMAP Diversity Plus: IMphg Assay for Macrophage Inflammatory Protein-1 Alpha (MIP1a) Biomarker Activity (AID 2284255). The conditions noted are these: primary human endothelial cells with macrophages. The method, boiled down: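 MIP-1a protein levels were quantified by ELISA after 24 h treatment of human endothelial cell–macrophage co-cultures, compared with DMSO. Parallel cultures were fixed with TCA and stained with 0.1% SRB to gauge overt cytotoxicity.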

Read-out in assay [6]: Plasminogen activator inhibitor-1 (PAI1), SERPINE1 (gene 5054)
As to the kind of experiment: BSK_MyoF_PAI1: BioMAP Diversity Plus: MyoF Assay for Plasminogen activator inhibitor-1 (PAI1) Biomarker Activity (AID 2284256).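 As to outcome: PAI-1 protein level measured by ELISA in fibroblast cultures.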 The conditions noted are these: primary human lung fibroblasts. A digest of the protocol: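 MyoF lung fibroblasts, human primary; compound 24 h; PAI-1 ELISA; positive-direction fit vs DMSO baseline; parallel SRB total-protein staining for cytotoxicity.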

Read-out in assay [7]: CD69, CD69 (gene 969)
As to the kind of experiment: BSK_IMphg_CD69: BioMAP Diversity Plus: IMphg Assay for CD69 Biomarker Activity (AID 2284257). The conditions noted are these: primary human endothelial cells with macrophages. A digest of the protocol:
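Readout is ELISA for CD69 in primary human venular endothelial cell/macrophage co-culture, taken at 24 h post-dosing. SRB staining of parallel cultures gauged overt cytotoxicity; signal increase versus DMSO defined activity.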

Read-out in assay [8]: Eotaxin 3, CCL26 (gene 10344)
As to the kind of experiment: BSK_BF4T_Eotaxin3: BioMAP Diversity Plus: BF4T Assay for Eotaxin 3 Biomarker Activity (AID 2284258). The conditions noted are these: primary human bronchial epithelial cells with fibroblasts. A digest of the protocol:
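ELISA measurement of Eotaxin-3 after 24 h chemical exposure in a bronchial epithelial/dermal fibroblast co-culture, with DMSO as baseline. Parallel SRB staining (0.1% SRB after 10% TCA fixation, 560 nm) flagged overt cytotoxicity.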

Read-out in assay [9]: Monocyte Chemoattractant Protein-1 (MCP1), CCL2 (gene 6347)
As to the kind of experiment: BSK_BF4T_MCP1: BioMAP Diversity Plus: BF4T Assay for Monocyte Chemoattractant Protein-1 (MCP1) Biomarker Activity (AID 2284259). The conditions noted are these: primary human bronchial epithelial cells with fibroblasts. A digest of the protocol:
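MCP-1 ELISA readout taken 24 h after dosing in the BF4T system (bronchial epithelial cells plus dermal fibroblasts). Parallel SRB total-protein staining flagged cytotoxicity; DMSO served as baseline, positive fitting direction.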

Read-out in assay [10]: Intercellular Adhesion Molecule 1 (ICAM1), ICAM1 (gene 3383)
As to the kind of experiment: BSK_BF4T_ICAM1: BioMAP Diversity Plus: BF4T Assay for Intercellular Adhesion Molecule 1 (ICAM1) Biomarker Activity (AID 2284260). The conditions noted are these: primary human bronchial epithelial cells with fibroblasts. The method, boiled down: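 ICAM-1 levels measured by ELISA after 24 h chemical treatment of bronchial epithelial cell/dermal fibroblast co-cultures, read against DMSO baseline. Overt cytotoxicity checked in parallel cultures by sulforhodamine B staining.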

Read-out in assay [11]: Interleukin-8 (IL8), CXCL8 (gene 3576)
The assay is described as follows: BSK_MyoF_IL8: BioMAP Diversity Plus: MyoF Assay for Interleukin-8 (IL8) Biomarker Activity (AID 2284261). The conditions noted are these: primary human lung fibroblasts. A digest of the protocol: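 Lung fibroblasts (human primary) → chemical exposure → 24 h → IL-8 measured by ELISA. Signal increase scored versus DMSO control.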

Read-out in assay [12]: CD90, THY1 (gene 7070)
As to the kind of experiment: BSK_BF4T_CD90: BioMAP Diversity Plus: BF4T Assay for CD90 Biomarker Activity (AID 2284262). The conditions noted are these: primary human bronchial epithelial cells with fibroblasts. The method, boiled down: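 CD90 levels by ELISA after 24 h treatment of human bronchial epithelial cell/dermal fibroblast cultures, analysed versus DMSO. Overt cytotoxicity checked in parallel cultures by sulforhodamine B staining.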

Read-out in assay [13]: Interleukin-8 (IL8), CXCL8 (gene 3576)
The assay is described as follows: BSK_BF4T_IL8: BioMAP Diversity Plus: BF4T Assay for Interleukin-8 (IL8) Biomarker Activity (AID 2284263). The conditions noted are these: primary human bronchial epithelial cells with fibroblasts. The method, boiled down: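 Human bronchial epithelial cells with dermal fibroblasts co-culture; IL-8 measured by ELISA 24 hours after dosing, fitted vs DMSO. Cytotoxicity tracked in parallel cultures by SRB total-protein staining.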

Read-out in assay [14]: Interleukin-1 alpha (IL1a), IL1A (gene 3552)
The assay is described as follows: BSK_BF4T_IL1a: BioMAP Diversity Plus: BF4T Assay for Interleukin-1 alpha (IL1a) Biomarker Activity (AID 2284264). The conditions noted are these: primary human bronchial epithelial cells with fibroblasts. A digest of the protocol: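 ELISA read-out of IL-1α from bronchial epithelial cell/dermal fibroblast co-cultures 24 h after compound addition. Increases scored against DMSO negative control. Cytotoxicity monitored by sulforhodamine B staining of parallel cultures.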

Read-out in assay [15]: Decorin, DCN (gene 1634)
The assay is described as follows: BSK_MyoF_Decorin: BioMAP Diversity Plus: MyoF Assay for Decorin Biomarker Activity (AID 2284265). The conditions noted are these: primary human lung fibroblasts. The method, boiled down:
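ELISA readout of decorin, 24 h post-dosing; primary human lung fibroblast (MyoF) culture; gain-of-signal fit vs DMSO baseline.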

Read-out in assay [16]: KRT18 (gene 3875)
The assay is described as follows: BSK_BF4T_Keratin818: BioMAP Diversity Plus: BF4T Assay for Keratin 818 Biomarker Activity (AID 2284266). The conditions noted are these: primary human bronchial epithelial cells with fibroblasts. A digest of the protocol: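 Keratin 8/18 levels quantified by ELISA after 24 h chemical treatment of bronchial epithelial cell/dermal fibroblast co-cultures, fitted in positive direction relative to DMSO. Parallel SRB staining tracks overt cytotoxicity.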

Assay [17] can be described thus: BSK_MyoF_SRB: Viability Assessment in the BioMAP Diversity Plus: MyoF Assay (AID 2284267).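 Also: total protein by SRB absorbance in parallel cultures as cytotoxicity measure.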 The conditions noted are these: primary human lung fibroblasts. The method, boiled down:
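Lung fibroblast cultures, 24 h post-dose; fix 10% TCA, stain 0.1% SRB, read 560 nm. Signal = total protein as cytotoxicity measure; fitted relative to DMSO negative control.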

Read-out in assay [18]: Matrix Metallopeptidase 1 (MMP1), MMP1 (gene 4312)
The assay is described as follows: BSK_MyoF_MMP1: BioMAP Diversity Plus: MyoF Assay for Matrix Metallopeptidase 1 (MMP1) Biomarker Activity (AID 2284268). The conditions noted are these: primary human lung fibroblasts. A digest of the protocol: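 Cells: human lung fibroblasts. Exposure: 24 h chemical dosing. Detection: ELISA for MMP1. Analysis: upward fitting against DMSO negative control.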

Read-out in assay [19]: TIMP metallopeptidase inhibitor 1 (TIMP1), TIMP1 (gene 7076)
The assay is described as follows: BSK_MyoF_TIMP1: BioMAP Diversity Plus: MyoF Assay for TIMP metallopeptidase inhibitor 1 (TIMP1) Biomarker Activity (AID 2284269). The conditions noted are these: primary human lung fibroblasts. The method, boiled down:
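TIMP-1 levels were determined by ELISA in human lung fibroblasts treated for 24 h. DMSO served as negative control and baseline for upward curve fitting.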

The AC50 is the concentration giving half of the maximal activity seen.

Active and inactive are the calls of the source. The calls were made as follows: active = hit-call score of the fitted dose curve at least 0.9, where 1 is the maximum; inactive = score below 0.9.

Turning to `C=CC(=O)OCCC(F)(F)C(F)(F)C(F)(F)C(F)(F)F`, the outcome in assay [1], in assay [2], in assay [3], in assay [4], in assay [5] and in assay [6] was inactive. Further, the result in assay [7], in [8], in assay [9], in assay [10], in [11] and in [12] was inactive. Further, the result in assay [13], in assay [14], in assay [15], in [16], in assay [17] and in assay [18] was inactive. Also, the outcome in [19] was inactive.
For the compound `OCC(F)(F)C(F)(F)C(F)(F)C(F)(F)C(F)(F)C(F)(F)CO`, the outcome in assay [1], in [2], in assay [3], in assay [4], in assay [5] and in [6] was inactive. In addition, the result in [7], in assay [8], in assay [9], in assay [10], in assay [11] and in assay [12] was inactive. Further, the outcome in assay [13], in assay [14], in [15], in assay [16], in assay [17] and in assay [18] was inactive. In assay [19], the result was inactive.
`O=C1C=CC(=O)N1c1ccc(Cc2ccc(N3C(=O)C=CC3=O)cc2)cc1`: the AC50 was 5.09 µM (active) in assay [6], 3.58 µM (active) in [17], 11.7 µM (active) in assay [18] and 5.94 µM (active) in assay [19]. For the same compound, the outcome in assay [11] and in [15] was inactive.
For the compound `CCOC(=O)CC(=O)C(F)(F)C(F)(F)F`, the outcome in assay [1], in assay [2], in assay [3], in [4], in assay [5] and in [6] was inactive. In addition, the result in assay [7], in assay [8], in assay [9], in assay [10], in assay [11] and in assay [12] was inactive. Also, the outcome in [13], in [14], in assay [15], in assay [16], in [17] and in [18] was inactive. In assay [19], the result was inactive.
In the case of `C[C@]12CC[C@H]3C(=CCc4cc(O)ccc43)[C@@H]1CCC2=O`, the outcome in assay [6], in [11], in assay [15], in assay [17], in assay [18] and in assay [19] was inactive.
Turning to `O=C1c2c(O)ccc(Nc3ccc(CCO)cc3)c2C(=O)c2c([N+](=O)[O-])ccc(O)c21`, the AC50 is 32.3 µM (active) in assay [6]; 1.65 µM (active) in assay [11]; 9.73 µM (active) in [15]; 11 µM (active) in [17]; 11 µM (active) in [18]. The result in assay [19] was inactive.
As for `CC(C)CCCC(C)CCO` (stereo unspecified), the result in [6], in assay [11], in [15] and in [19] was inactive. Also, the AC50 was 34.5 µM (active) in [17] and 33.7 µM (active) in assay [18].
